# The panel holds about 83,000 compounds, 20% with a hit somewhere; the sample as a whole holds those more often.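 Method: cells in 96-well plates; compound added at one concentration; 48 h incubation; percent growth measured; values under 10 scored active.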 Active and inactive are the calls of the source.
# Tested on: HL-60(TB) leukemia
# Assay: NCI-60 one-dose screen, 48 h (100 = growth as untreated, 0 = no growth, -100 = all killed)
# Conditions: 10 µM unless noted
row,Compound,growth
1,CC(C)(C)OC(=O)CN1CCc2c(sc3ncnc(N/N=C/c4ccccc4Br)c23)C1,92.1% (inactive)
2,CN(C)c1ccc(/C=C/c2c(F)cccc2F)cc1,98.8% (inactive)
3,O=S(=O)(c1cccc(NC2=Nc3cccc4cccc2c34)c1)N1CCCC1,60.8% (inactive)
4,O=C(O)CCCN1C(=O)/C(=C/c2cn(-c3ccccc3)nc2-c2ccc([N+](=O)[O-])cc2)SC1=S,83.4% (inactive)
5,NC(=O)c1cccc(-n2ccc3cc(NC(=O)c4ccc(N5CCOCC5)c(C(F)(F)F)c4)ccc32)n1,51.1% (inactive)
6,Cc1cc([N+](=O)[O-])c(C)cc1C(=O)O,107% (inactive)
7,CC(=O)c1ccc(C)c(N)c1,94.8% (inactive)
8,C#CCOc1ccc2ncnc(Nc3cccc(NC(=O)CCl)c3)c2c1,63.7% (inactive)
9,COc1cc(-c2nn(-c3ccc(Br)cc3)cc2C(=O)O)ccc1O,82.8% (inactive)
10,O=C(/C=C\c1ccc2c(c1)OCO2)/C=C/c1ccc2c(c1)OCO2,42.8% (inactive)
11,CCOC(=O)C1=C(COCCN)NC(C)=C(C(=O)OC)C1c1ccccc1Cl (stereo not given),95.5% (inactive)
12,O=C(Oc1ccc(CCl)cc1)c1ccccc1,-44.6% (active)
13,Cc1ccc(CC(=O)O)c(C)c1,98% (inactive)
14,O=C(Nc1cccc(Cl)c1)c1cc(N=Nc2ccc([N+](=O)[O-])cc2Cl)ccc1O,38.2% (inactive)
15,CC1(C)C2CCC(O)(C(=O)O)C1C2 (stereo not given),107% (inactive)
16,CCOC(=O)C1(CC(C)C)CCOC1=O (stereo not given),96.9% (inactive)
17,CN(CCCN(C)CCC1CCCCC1)CCC1CCCCC1,116% (inactive)
18,COc1cc2c(cc1OCCCN1Cc3ccc(OCCCCC(=O)N4CCC(CCN5CCCC5)CC4)cc3C1)N=C(N)C21CCCC1,84.9% (inactive)
19,Cc1ccc(Nc2c(C(N)=O)cnc3ccc(S(=O)(=O)Nc4cc(C)on4)cc23)cc1,113% (inactive)
20,CCN(CC)CCNc1c(C)cc(CO)c(Cl)c1C,107% (inactive)

row,Compound,growth
1,O=C(O)c1ccc(-n2cc(/C=N/Nc3ccccc3F)c(-c3ccc(O)cc3)n2)cc1,45% (inactive)
2,COc1ccccc1OCC(O)CO (stereo not given),74.1% (inactive)
3,Cc1cc(-c2nnc(/C=C/c3ccc4c(c3)OCO4)o2)n[nH]1,10.6% (inactive)
4,Clc1ccc2c(NCCCN3CCN(c4nc(-n5ccnc5)nc5ccccc45)CC3)ccnc2c1,52.7% (inactive)
5,O=C1c2cccc3cccc(c23)C(=O)N1CCCCCCCCCCN1C(=O)c2cccc3cccc(c23)C1=O,99.6% (inactive)
6,CSC1=C(N)C(=O)c2[nH]cc(CO)c2C1=N,-28.1% (active)
7,Cc1cccc(C[C@H](NC(=O)Nc2ccc(Cl)cc2F)C(=O)N[C@@H]2C(=O)N3C[C@H](OC(=O)CCN(C)C)C[C@H]3C(=O)N3CCCC[C@H]3C(=O)N[C@@H](C)C(=O)N3C[C@H](C)C[C@H]3C(=O)O[C@H]2C)c1,16.3% (inactive)
8,N#Cc1c(N2CCOCC2)nc(=S)[nH]c1-c1ccco1,70.7% (inactive)
9,C=C1c2nc3ccccc3n2C=C(c2ccc(Cl)cc2)N1Cc1ccc(OC)cc1,53% (inactive)
10,O=C1c2ccccc2-c2c1c1cccnc1c(=O)n2C[C@H](O)CO,48.8% (inactive)
11,Cc1ccc(S(=O)(=O)Nc2ccc(-c3cc(-c4cccc(F)c4)c(C#N)c(=O)[nH]3)cc2)cc1,87% (inactive)
12,Cc1ccc(Cc2cnc(NC(=O)/C=C/c3cccc(C)c3)s2)cc1,-15.4% (active)
13,C=CCOc1cccc(/C=C2\SC(=Nc3ccc(O)cc3)NC2=O)c1,-16.8% (active)
14,Oc1ccc2cc(Br)ccc2c1-c1c(O)ccc2cc(Br)ccc12,81.2% (inactive)
15,CCCCNc1nc(NC(C)(C)C)nc(NC(C)(C)C)n1,36.6% (inactive)
16,Cc1c2ncccc2nc2[nH]c3ccc(OCCN(C)C)cc3c12,15.9% (inactive)
17,CCOC(=O)C1C(=O)C=C(c2cc(OC)c(OC)c(OC)c2)CC1c1sc(N(C)Cc2ccccc2)nc1Cl (stereo not given),80.4% (inactive)
18,Cc1cc(C(=O)c2ccccc2)c(C)c2c1[nH]c1ccc(Cl)cc12,1.08% (active)
19,CC(C)N(C(=O)c1ccccc1)C(C)C,100% (inactive)
20,COc1ccc(C2=CN3CC=CC3CC2=O)cc1 (stereo not given),106% (inactive)

# — PubChem BioAssay (NCI)
